In PubChem BioAssay (NCATS):
Inconclusive results are not listed. A call without a number means that no potency is given here. Active and inactive are the calls of the source. The call rests on the fitted dose curve; in most records, active means well fitted curve in the direction sought with a large enough effect; inconclusive means small, poorly fitted or top-dose-only effect, or another doubt; inactive means no such curve, though single readings can be large; an effect the other way counts as inactive or inconclusive.

Tests used:
[1] = tested on: Zika virus NS2B-NS3 protease (unlinked); assay: Optimization of GU AMC qHTS for Zika virus inhibitors: Unlinked NS2B-NS3 protease assay (AID 1347151); further: series mostly up to about 52 µM; nearly all actives have a fitted effect of over 80% in size
Method in brief: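 Fluorescence read-out (340 nm ex / 450 nm em) of AMC peptide cleavage, taken immediately and after 15 min at room temperature (~20% conversion). Enzyme was the unlinked NS2B–NS3 complex at 25 nM in Tris pH 8.0 buffer.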

[2] = tested on: Zika virus NS2B-NS3 protease (linked construct); assay: Primary screen NINDS Rhodamine qHTS for Zika virus inhibitors (AID 1347160); further: nearly all actives have a fitted effect of over 55% in size
Method in brief: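 In 10 mM Tris-HCl pH 8.0 containing 0.01% Tween 20, linked NS2B-NS3 protease (25 nM final) is exposed to test compounds for 15 min. Cleavage of 1.5 microM Rhodamine110 substrate is tracked by fluorescence over 15 min.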

[3] = Confirmatory screen GU Rhodamine qHTS for Zika virus inhibitors qHTS (AID 1347157); further: nearly all actives have a fitted effect of over 70% in size
Method in brief: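 In dose–response format, inhibition of unlinked protease (25 nM) was measured with 1.5 microM bis-peptide Rhodamine110 substrate. Aprotinin served as the intraplate control.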

[4] = tested on: Zika virus NS2B-NS3 protease (unlinked complex); assay: Primary screen GU Rhodamine qHTS for Zika virus inhibitors: Unlinked NS2B-NS3 protease assay (AID 1347159); further: nearly all actives have a fitted effect of over 60% in size; further: potency means the concentration at half of the fitted maximal effect
Method in brief: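 Percent inhibition derives from the 15-min fluorescence change (ex 480, em 540 nm), normalized to no-enzyme and no-inhibitor wells. Reactions contained 25 nM NS2B-NS3 complex and 1.5 microM substrate in 10 mM Tris-HCl pH 8.0.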

[5] = Confirmatory screen NINDS Rhodamine qHTS for Zika virus inhibitors (AID 1347161);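 further: purified Zika NS2B-NS3 protease with linked NS2B cofactor domain and Rhodamine110 peptide substrate; series mostly up to about 110 µM; nearly all actives have a fitted effect of over 60% in size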
Method in brief: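 Each compound, titrated, sat 15 min with 25 nM linked protease before 1.5 microM Rhodamine110 substrate went in. Fluorescence gain over the next 15 min, in pH 8.0 Tris with Tween 20, gave Hill-fitted curves.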

[6] = Tertiary RLuc qRT-PCR qHTS assay for Zika virus inhibitors (AID 1347169); further: potency means the concentration at half of the fitted maximal effect; nearly all actives have a fitted effect of over 55% in size
Method in brief: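 Luminescence read-out: live-cell Renilla luciferase substrate applied to infected Vero cells, signal measured after 1-1.5 hrs. Cells had received compound before ZIKV-RLuc (Cambodian strain, MOI 1-2) infection and were incubated 48-72 hrs at 37 degrees C.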

[7] = tested on: Zika virus NS2B-NS3 protease; assay: Primary screen GU AMC qHTS for Zika virus inhibitors (AID 1347154); further: nearly all actives have a fitted effect of over 70% in size
Method in brief: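 Fluorogenic AMC-substrate cleavage by noncovalent NS2B-NS3 protease complex (25 nM, pH 8.0 Tris buffer with Tween 20) followed for 15 minutes at room temperature (~20% conversion). Percent inhibition from ex340/em450 signal change, fitted by 4-parameter Hill equation.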

Question: What does the source list for `CC[C@]1(O)CC2CN(CCc3c([nH]c4ccccc34)[C@@](C(=O)OC)(c3cc4c(cc3OC)N(C)[C@H]3[C@@](O)(C(=O)OC)[C@H](OC(C)=O)[C@]5(CC)C=CCN6CC[C@]43[C@@H]65)C2)C1` (stereo partly drawn)?
Answer: outcome [1]: inactive; Potency [2]: inactive

Question: For `CC(C)(C)Nc1nc2cc(Cl)c(Cl)cc2nc1S(C)(=O)=O`, which Potency [3] is on record?
Answer: Its Potency is “inactive”.

Question: And the Potency [4]?
Answer: Its Potency is 89.1 µM (active).

Question: And the Potency [2]?
Answer: The Potency was “inactive”.

Question: And the Potency [5]?
Answer: Its Potency is “inactive”.

Question: What about the Potency [6] of the same compound?
Answer: Its Potency is 10.4 µM (active).

Question: For `O=C(O)c1ccccc1NC(=O)N1CCC(c2ccccc2C(F)(F)F)CC1`, which Potency [4] is on record?
Answer: Its Potency is 22.4 µM (active).

Question: With `COc1cc(O)c([C@@H](CC(=O)N2CC(C)CC(C)C2)c2ccc3c(c2)OCO3)c(OC)c1` (stereo partly drawn) as the compound, how does the Potency [4] read?
Answer: Its Potency is “inactive”.

Question: For `O=C(O)c1c(O)c(-c2ccccc2)nc2ccccc12`, which Potency [7] is on record?
Answer: Its Potency is “inactive”.

Question: With `Cc1cc(C)c2c(N)c(C(=O)NCc3ccc(Cl)cc3)sc2n1` as the compound, how does the Potency [4] read?
Answer: Its Potency is “inactive”.

Question: What about the Potency [2] of the same compound?
Answer: The Potency was “inactive”.

Question: For `CC1=C(/C=C/C(C)=C\C=C\C(C)=C/C(=O)O)C(C)(C)CCC1`, which Potency [4] is on record?
Answer: Its Potency is 20 µM (active).

Question: Which Potency [4] does the source give for `CC(=O)C1=CCC2C3CCC4CC(O[C@@H]5O[C@H](CO)[C@@H](O[C@@H]6O[C@@H](C)[C@H](O)[C@@H](O)[C@H]6O)[C@H](O)[C@H]5O[C@@H]5O[C@H](CO)[C@@H](O)[C@H](O)[C@H]5O)CCC4(C)C3CCC12C` (stereo partly drawn) here?
Answer: The Potency was “inactive”.

Question: And the Potency [2]?
Answer: Its Potency is “inactive”.

Question: Which results are given for `C[C@@H]1[C@H]2[C@H](O[C@@H]3O[C@H](CO)[C@@H](O)[C@H](O)[C@H]3O)OC=C(C(=O)O)[C@H]2C[C@@H]1O`?
Answer: Potency [4]: inactive; Potency [2]: inactive

Question: With `O=C(O)c1ccc(CN2CCC(CN[C@@H]3C[C@H]3c3ccccc3)CC2)cc1` as the compound, how does the Potency [4] read?
Answer: The Potency was “inactive”.

Question: And the Potency [2]?
Answer: The Potency was “inactive”.

Question: With `C=CC(=O)N1CCN(C(=O)CNc2cc(I)c(Cl)cc2O)CC1` as the compound, how does the Potency [4] read?
Answer: The Potency was “inactive”.

Question: With `O=C(O)CC1CCC(c2ccc(-c3ccc4nc(C(=O)NCc5ccc(OC(F)(F)F)cc5)cn4c3)cc2)CC1` (stereo not drawn) as the compound, how does the Potency [4] read?
Answer: The Potency was 2.51 µM (active).

Question: Which Potency [4] does the source give for `CN1CCN(C2CCC(n3cc(-c4ccc(Oc5ccccc5)cc4)c4c(N)ncnc43)CC2)CC1` (stereo not drawn) here?
Answer: The Potency was “inactive”.

Question: What about the Potency [2] of the same compound?
Answer: The Potency was “inactive”.

Question: Which results are given for `COc1cc(C(=O)OC[C@@]2(O)CO[C@@H](O[C@H]3[C@H](Oc4ccc(C(=O)O)cc4OC)O[C@H](CO)[C@@H](O)[C@@H]3O)[C@@H]2O)ccc1O`?
Answer: Potency [4]: inactive; Potency [2]: inactive

Question: With `Oc1ccc(CNc2ccccc2F)c2cccnc12` as the compound, how does the Potency [4] read?
Answer: Its Potency is “inactive”.

Question: And the Potency [2]?
Answer: Its Potency is “inactive”.

Question: What does the source list for `Nc1ncnc2c1ncn2CCNCCCCCO`?
Answer: Potency [4]: inactive; Potency [2]: inactive

Question: What does the source list for `CC1(C)CC[C@@]2(C(=O)O[C@@H]3O[C@H](CO)[C@@H](O)[C@H](O)[C@H]3O)C(C1)C1=CCC3[C@@]4(C)CC[C@@H](O[C@@H]5O[C@H](C(=O)O)[C@@H](O[C@@H]6OC[C@@H](O)[C@H](O)[C@H]6O)[C@H](O[C@@H]6OC[C@](O)(CO)[C@H]6O)[C@H]5O)C(C)(C)C4CC[C@@]3(C)[C@]1(C)C[C@H]2O` (stereo partly drawn)?
Answer: Potency [4]: inactive; Potency [2]: inactive

Question: With `COc1cc2c3c(cc4ccccc4c3c1O)NC2=O` as the compound, how does the Potency [4] read?
Answer: The Potency was 22.4 µM (active).

Question: Which Potency [4] does the source give for `CCN(CC)CCN(Cc1ccc(-c2ccc(C(F)(F)F)cc2)cc1)C(=O)Cn1c(SCc2ccc(F)cc2)nc(=O)c2c1CCC2` here?
Answer: Its Potency is “inactive”.

Question: What about the Potency [2] of the same compound?
Answer: Its Potency is “inactive”.

Question: For `C/C=C/C=C/C=C/C(=O)OC1C=C(C=O)C(O)(C(=O)O)C2(C)CCCC(C)(C)C12` (stereo not drawn), which Potency [4] is on record?
Answer: Its Potency is 8.91 µM (active).

Question: Which Potency [4] does the source give for `FC(F)(F)c1ccc(Nc2nc(-c3c(C(F)(F)F)nc4ccccn34)cs2)cc1` here?
Answer: The Potency was “inactive”.

Question: And the Potency [2]?
Answer: The Potency was “inactive”.

Question: For `C=C1CCCC2(C)CC3(OC)OC(=O)C(C)=C3CC12` (stereo not drawn), which Potency [4] is on record?
Answer: Its Potency is “inactive”.

Question: What about the Potency [2] of the same compound?
Answer: Its Potency is “inactive”.

Question: With `COc1c(/C=C/C(C)(C)O)ccc2c1C(=O)OCc1cc(C)cc(O)c1O2` as the compound, how does the Potency [4] read?
Answer: Its Potency is “inactive”.

Question: And the Potency [2]?
Answer: The Potency was “inactive”.

Question: Which results are given for `CC1=CC(=O)CC(C)(CO)C1(O)/C=C/C(C)O[C@@H]1O[C@H](CO)[C@@H](O)[C@H](O)[C@H]1O` (stereo partly drawn)?
Answer: Potency [4]: inactive; Potency [2]: inactive
